According to the antibiotic and cytotoxicity screens of Wong et al. (2023):
The whole screen tested about 39,000 compounds, of which about 1,500 (3.8%) were called active. This excerpt belongs to a sample that is enriched for actives.

tested on: HSkMC (human skeletal muscle cells); experiment: cytotoxicity call (relative viability < 0.9); conditions: 10 µM

Compound | cytotoxicity call
C[C@H](CO)N1C[C@H](C)[C@@H](CN(C)C(=O)Nc2ccc3c(c2)OCO3)Oc2c(NC(=O)C3CC3)cccc2C1=O | inactive
Cc1c(N)nc([C@H](CC(N)=O)NC[C@H](N)C(N)=O)nc1C(=O)N[C@H](C(=O)N[C@H](C)[C@@H](O)[C@H](C)C(=O)N[C@H](C(=O)NCCc1nc(-c2nc(C(=O)NCCCNCCCCN)cs2)cs1)[C@@H](C)O)[C@@H](O[C@@H]1O[C@@H](CO)[C@@H](O)[C@H](O)[C@@H]1O[C@@H]1O[C@H](CO)[C@@H](O)[C@H](OC(N)=O)[C@@H]1O)c1c[nH]cn1 | active
Cc1ccc(S(=O)(=O)NC2=NCN(CCN3CCOCC3)CN2)cc1 | inactive
C[C@@H]1CCCCO[C@@H](CN(C)S(=O)(=O)c2ccc(Cl)cc2)[C@@H](C)CN([C@@H](C)CO)C(=O)c2cc(NS(=O)(=O)c3ccc(F)cc3)ccc2O1 | inactive
C[C@H]1CN([C@@H](C)CO)C(=O)Cc2cc(NC(=O)Cc3ccccc3)ccc2O[C@@H]1CN(C)Cc1ccc(Cl)c(Cl)c1 | inactive
C[C@H](CO)N1C[C@H](C)[C@H](CN(C)S(=O)(=O)c2ccccc2)Oc2ccc(NC(=O)Cc3ccccc3)cc2C1=O | inactive
O=C(C[C@H]1CC[C@@H]2[C@H](COC[C@H](O)CN2S(=O)(=O)c2ccc(F)cc2)O1)NCCN1CCCCC1 | inactive
C[C@@H]1CCCCO[C@H](CN(C)C(=O)c2ccncc2)[C@@H](C)CN([C@@H](C)CO)C(=O)c2cc(NC(=O)NC3CCCCC3)ccc2O1 | inactive
CCC(=O)N1C[C@]2(C1)CN([C@@H](CO)c1[nH]c3cc(ccc3c12)OC)S(=O)(=O)C | inactive
CNC(=O)CN1CCOC[C@]2(CCCN(C(C)=O)C2)C1 | inactive
COc1ccc(S(=O)(=O)N(C)C[C@H]2Oc3c(NC(=O)c4ccncc4)cccc3C(=O)N([C@@H](C)CO)C[C@H]2C)cc1 | inactive
COCC#Cc1cnc2c(c1)C(=O)N([C@@H](C)CO)C[C@@H](C)[C@@H](CN(C)C(=O)CN1CCOCC1)O2 | inactive
COc1ccc(C#Cc2ccc([C@@H]3[C@H]4CN(S(=O)(=O)c5cn(C)cn5)CCCCN4[C@H]3CO)cc2)cc1 | inactive
C[C@@H]1CN([C@H](C)CO)C(=O)Cc2cc(NC(=O)CCCN(C)C)ccc2O[C@H]1CN(C)Cc1ccc(Oc2ccccc2)cc1 | inactive
CS(=O)(=O)Nc1ccc2c(c1)[C@H]1C[C@H](CC(=O)NCc3ccc(-c4ccccc4)cc3)O[C@@H](CO)[C@H]1O2 | inactive
Cc1c(/C=N/c2ccc(C(C)C)cc2)sc2ccccc12 | inactive
CC(C)NC(=O)Nc1cccc2c1O[C@H](CN(C)Cc1ccc3c(c1)OCO3)[C@@H](C)CN([C@H](C)CO)C2=O | inactive
CCC[C@@H](O)C#Cc1cnc2c(c1)C(=O)N([C@H](C)CO)C[C@H](C)[C@H](CN(C)S(C)(=O)=O)O2 | inactive
C[C@H](CO)N1C[C@H](C)[C@H](CN(C)C(=O)Nc2ccc(C(F)(F)F)cc2)OCCCC[C@H](C)Oc2ccc(NS(=O)(=O)c3ccccc3)cc2C1=O | inactive
COCC(=O)N1C[C@]2(C1)CN([C@H](CO)c1c2c2ccc(cc2n1C)OC)C(=O)CN1CCOCC1 | inactive
C[C@H]1CN([C@@H](C)CO)S(=O)(=O)c2ccc(C#CCC3CCCC3)cc2O[C@@H]1CN(C)C(=O)c1cnccn1 | inactive
Cc1cc2c(cc1C)N[C@@H](CC(N)=O)C(=O)N2 | inactive

Compound | cytotoxicity call
C[C@H]1CN([C@@H](C)CO)C(=O)c2cc(NC(=O)Nc3ccc(C(F)(F)F)cc3)ccc2O[C@H]1CN(C)C(=O)Nc1ccc(F)cc1 | inactive
CC[C@H](C)C[C@H](C)CCCCCCCCC(=O)N[C@H]1C[C@@H](O)[C@@H](NCCN)NC(=O)[C@@H]2[C@@H](O)CCN2C(=O)[C@H]([C@H](O)CCN)NC(=O)[C@H]([C@H](O)[C@@H](O)c2ccc(O)cc2)NC(=O)[C@@H]2C[C@@H](O)CN2C(=O)[C@H]([C@@H](C)O)NC1=O | inactive
Cc1cc(C(=O)Nc2cccc3c2O[C@@H](CN(C)C(=O)Nc2ccc4c(c2)OCO4)[C@@H](C)CN([C@H](C)CO)C3=O)n(C)n1 | inactive
Cc1cc(C)c(N(Cc2ccccc2)S(=O)(=O)c2ccc(OCCNC(=O)c3cc4ccccc4o3)cc2)c(C(=O)NO)c1 | active
C[C@@H]1CN([C@H](C)CO)C(=O)Cc2cc(NC(=O)Cn3cnnn3)ccc2O[C@@H]1CN(C)C(=O)Nc1ccc(C(F)(F)F)cc1 | inactive
Cc1noc(C)c1S(=O)(=O)Nc1ccc2c(c1)C(=O)N([C@H](C)CO)C[C@H](C)[C@H](CN(C)S(=O)(=O)c1cn(C)cn1)OCCCC[C@@H](C)O2 | inactive
COc1ccc(CN(C)C[C@H]2Oc3ccc(NC(=O)Nc4ccc(C(F)(F)F)cc4)cc3C(=O)N([C@@H](C)CO)C[C@H]2C)cc1 | active
C[C@@H]1CN([C@@H](C)CO)C(=O)c2cccc(NC(=O)c3ccc(-c4nccs4)cc3)c2O[C@@H]1CN(C)Cc1ccccc1 | inactive
COc1ccc2c3c([nH]c2c1)[C@H](CO)N(C[C@]13CCN(CC1)CC1CCCCC1)C(=O)Nc1c(noc1C)C | inactive
COc1cccc(C#Cc2ccc([C@@H]3[C@H]4CN(S(=O)(=O)c5ccccc5C)CC(=O)N4[C@H]3CO)cc2)c1 | inactive
C[C@H](CO)N1C[C@H](C)[C@@H](CN(C)S(=O)(=O)c2cn(C)cn2)Oc2ccc(NC(=O)C3CCCCC3)cc2CC1=O | inactive
C[C@@H]1CCCCO[C@H](CN(C)C(=O)Nc2ccc3c(c2)OCO3)[C@H](C)CN([C@H](C)CO)C(=O)c2cc(NC(=O)c3ccccc3)ccc2O1 | inactive
O=C(CCCCC(=O)N/N=C/c1cc(I)cc(I)c1O)NO | inactive
C[C@H](CO)N1C[C@H](C)[C@@H](CN(C)S(=O)(=O)c2cn(C)cn2)OCc2ccccc2-c2ccccc2C1=O | inactive
Cc1noc(C)c1S(=O)(=O)Nc1ccc2c(c1)C(=O)N([C@H](C)CO)C[C@@H](C)[C@@H](CN(C)Cc1ccc(Oc3ccccc3)cc1)O2 | inactive
C[C@H](CO)N1C[C@H](C)[C@@H](CN(C)C(=O)C2CCCCC2)OCCCC[C@H](C)Oc2ccc(NC(=O)Cc3ccccc3)cc2C1=O | inactive
C[C@H](CO)N1C[C@H](C)[C@H](CN(C)C(=O)Nc2ccc(F)cc2)Oc2c(NC(=O)Nc3cccc4ccccc34)cccc2C1=O | inactive
C=C(NC(=O)C(=C)NC(=O)c1csc(C2=NC3c4csc(n4)C4NC(=O)c5csc(n5)C(C(C)(O)C(C)O)NC(=O)C5CSC(=N5)C(=CC)NC(=O)C(C(C)O)NC(=O)c5csc(n5)C3(CC2)NC(=O)C(C)NC(=O)C(=C)NC(=O)C(C)NC(=O)C(C(C)CC)NC2C=Cc3c(C(C)O)cc(nc3C2O)C(=O)OC4C)n1)C(N)=O (stereo unspecified) | inactive
COc1ccc(NC(=O)Nc2cccc3c2O[C@@H](CN(C)Cc2ccc(Cl)c(Cl)c2)[C@H](C)CN([C@H](C)CO)C3=O)cc1 | inactive
C[C@H](CO)N1C[C@H](C)[C@@H](CN(C)Cc2ccc(Oc3ccccc3)cc2)Oc2c(NC(=O)Nc3ccccc3)cccc2C1=O | active
CC(/C=C/C(=O)NO)=C\c1ccccc1OCc1cn(-c2cccc(N(S(=O)(=O)c3ccc(C)cc3)S(=O)(=O)c3ccc(C)cc3)c2)nn1 | active
C[C@H](CO)N1C[C@H](C)[C@H](CN(C)C(=O)c2ccc3c(c2)OCO3)Oc2cc(-c3cncnc3)ccc2S1(=O)=O | inactive

Compound | cytotoxicity call
COc1ccc(S(=O)(=O)Nc2cccc3c2O[C@@H](CN(C)CC2CC2)[C@@H](C)CN([C@H](C)CO)C3=O)cc1 | inactive
C[C@H]1CN([C@@H](C)CO)C(=O)Cc2cc(NC(=O)Cc3cn(C)c4ccccc34)ccc2O[C@@H]1CN(C)Cc1ccc(Cl)c(Cl)c1 | active
CCS(=O)(=O)N1C[C@]2(CN(C2)C(=O)Nc2ccc3c(c2)OCO3)c2c(n(c3cc(ccc23)OC)C)[C@H]1CO | inactive
CC(C)NC(=O)Nc1ccc2c(c1)CC(=O)N([C@@H](C)CO)C[C@H](C)[C@@H](CN(C)C(=O)NC1CCCCC1)O2 | inactive
C[C@@H]1CN([C@H](C)CO)C(=O)c2cc(NC(=O)Nc3ccc(F)cc3)ccc2O[C@@H](C)CCCCO[C@H]1CN(C)Cc1ccccc1 | active
COc1ccc(CN(C)C[C@H]2OCCCC[C@H](C)Oc3ccc(NC(=O)Nc4ccc(C(F)(F)F)cc4)cc3C(=O)N([C@@H](C)CO)C[C@H]2C)cc1 | active
COc1ccc(CN(C)C[C@H]2OCCCC[C@@H](C)Oc3ccc(NC(=O)Nc4cccc5ccccc45)cc3C(=O)N([C@H](C)CO)C[C@@H]2C)cc1 | active
COc1cc(/C=C/C(=O)N2CCC=CC2=O)cc(OC)c1OCCOCCOCCOCCC(=O)OC(C)(C)C | active
N[C@H]1CCN(c2ccc(C(F)(F)F)cn2)C1 | inactive
C[C@@H]1CN([C@@H](C)CO)C(=O)Cc2cc(NC(=O)Nc3ccc(C(F)(F)F)cc3)ccc2O[C@@H]1CN(C)C(=O)Nc1ccc(C(F)(F)F)cc1 | active
C=CC[C@H](CC(=O)N(CCO)Cc1ccccc1)C(=O)N[C@@H](COC(=O)[C@@H](CC=C)CC(=O)OC(C)(C)C)Cc1c[nH]c2ccccc12 | inactive
C[C@@H]1CN([C@H](C)CO)C(=O)c2cc(NC(=O)Nc3ccc4c(c3)OCO4)ccc2O[C@@H](C)CCCCO[C@@H]1CN(C)Cc1ccc2c(c1)OCO2 | inactive
C[C@H](CO)N1C[C@H](C)[C@H](CN(C)S(C)(=O)=O)Oc2ccc(NC(=O)Nc3ccccc3)cc2CC1=O | active
COC(=O)[C@@H](N)c1cccc(OC)c1 | inactive
C[C@@H]1CCCCO[C@H](CN(C)Cc2ccc3c(c2)OCO3)[C@H](C)CN([C@H](C)CO)C(=O)c2cc(NC(=O)Nc3ccccc3)ccc2O1 | inactive
COc1ccc(NC(=O)N(C)C[C@@H]2OCCCC[C@@H](C)Oc3ccc(NC(=O)c4ccccc4)cc3C(=O)N([C@@H](C)CO)C[C@H]2C)cc1 | inactive
C[C@H]1CN([C@@H](C)CO)C(=O)c2cccc(NC(=O)Nc3ccc(C(F)(F)F)cc3)c2O[C@@H]1CN(C)Cc1ccc2c(c1)OCO2 | active
COc1ccc(S(=O)(=O)Nc2ccc3c(c2)CC(=O)N([C@@H](C)CO)C[C@H](C)[C@@H](CN(C)S(=O)(=O)c2ccc(OC)cc2)O3)cc1 | inactive
CN(CC(=O)O)C1CCCC1 | inactive
Cc1noc(C)c1NC(=O)Nc1cccc2c1O[C@@H](CN(C)Cc1ccc(Oc3ccccc3)cc1)[C@@H](C)CN([C@@H](C)CO)C2=O | inactive
O=C(c1cn(Cc2cncn2Cc2ccc(Br)cc2)cc1-c1cccc2ccccc12)N1CCOCC1 | active
O=C(N[C@H](NC(=S)Nc1ccc(F)c([N+](=O)[O-])c1)C(Cl)(Cl)Cl)C(c1ccccc1)c1ccccc1 | active
